Data reported in PubChem BioAssay AID1159580 (chemical genetic matrix, 2015).
About 2,000 (36%) of roughly 5,500 compounds were called active. Not shown: some 18% with an inconclusive outcome. Some of the results follow. Unmarked numbers belong to inactive results. No stated cut-off is given here; in the data, active means normalized growth mostly below about 0.91 (no sharp cut-off); inconclusive means no clear call, values can overlap the other calls; inactive means mostly above about 0.92.

Test: chemical genetic growth profiling, strain panel (AID 1159580);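 further: tested at 20 µM; growth read once vehicle control cultures reached saturation at 30 °C; 1 = growth at the plate median or of vehicle wells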
Conditions: S. cerevisiae deletion strains, growth OD
[1] = locus YAL013W, strain DEP1, stronger effect = lower value
[2] = locus YMR263W, strain SAP30, stronger effect = lower value
[3] = locus YNL322C, strain KRE1, stronger effect = lower value
[4] = locus YAL040C, strain CLN3, stronger effect = lower value
[5] = locus YCL061C, strain MRC1 (second series), stronger effect = lower value
[6] = locus YDR150W, strain NUM1, stronger effect = lower value
[7] = locus YDR363W, strain ESC2, stronger effect = lower value
[8] = locus YER002W, strain NOP16, stronger effect = lower value
[9] = locus YNL175C, strain NOP13, stronger effect = lower value
[10] = locus YNL197C, strain WHI3, stronger effect = lower value
[11] = locus YNL224C, strain SQS1, stronger effect = lower value
[12] = locus YOR083W, strain WHI5 (second series), stronger effect = lower value

Q: With `CC(Cc1ccc(O)c(O)c1)C(C)Cc1ccc(O)c(O)c1` (configuration not stated) as the compound, how does the normalized growth [1] read?
A: The normalized growth was 0.625 (active).

Q: And the normalized growth (locus YBR021W, strain FUR4, stronger effect = lower value)?
A: Its normalized growth is 0.952.

Q: And the normalized growth (locus YBR229C, strain ROT2, stronger effect = lower value)?
A: The normalized growth was 0.909 (active).

Q: What about the normalized growth (locus YCL029C, strain bik1, stronger effect = lower value) of the same compound?
A: The normalized growth was 0.916.

Q: What about the normalized growth (locus YDL035C, strain GPR1, stronger effect = lower value) of the same compound?
A: The normalized growth was 0.774 (active).

Q: And the normalized growth (locus YDL074C, strain BRE1, stronger effect = lower value)?
A: Its normalized growth is 0.48 (active).

Q: And the normalized growth (locus YDL101C, strain DUN1, stronger effect = lower value)?
A: The normalized growth was 0.522 (active).

Q: What about the normalized growth (locus YDL185W, strain tfp1, stronger effect = lower value) of the same compound?
A: The normalized growth was 0.995.

Q: And the normalized growth (locus YDL192W, strain arf1, stronger effect = lower value)?
A: Its normalized growth is 0.896 (active).

Q: What about the normalized growth (locus YDR101C, strain arx1, stronger effect = lower value) of the same compound?
A: Its normalized growth is 0.939.

Q: What about the normalized growth (locus YDR162C, strain NBP2, stronger effect = lower value) of the same compound?
A: The normalized growth was 0.428 (active).

Q: And the normalized growth (locus YDR318W, strain mcm21, stronger effect = lower value)?
A: The normalized growth was 0.955.

Q: What about the normalized growth (locus YDR388W, stronger effect = lower value) of the same compound?
A: Its normalized growth is 0.895 (active).

Q: And the normalized growth (locus YDR502C, strain sam2, stronger effect = lower value)?
A: Its normalized growth is 0.813 (active).

Q: What about the normalized growth (locus YEL061C, strain CIN8, stronger effect = lower value) of the same compound?
A: The normalized growth was 0.681 (active).

Q: What about the normalized growth (locus YER110C, stronger effect = lower value) of the same compound?
A: Its normalized growth is 0.988.

Q: And the normalized growth (locus YER155C, strain BEM2, stronger effect = lower value)?
A: The normalized growth was 0.756 (active).

Q: What about the normalized growth (locus YER167W, strain BCK2, stronger effect = lower value) of the same compound?
A: The normalized growth was 0.957.

Q: What about the normalized growth (locus YGL078C, strain dbp3, stronger effect = lower value) of the same compound?
A: The normalized growth was 0.999.

Q: And the normalized growth (locus YGL086W, strain mad1, stronger effect = lower value)?
A: Its normalized growth is 0.909 (active).

Q: What about the normalized growth (locus YGL248W, strain PDE1, stronger effect = lower value) of the same compound?
A: The normalized growth was 0.814 (active).

Q: And the normalized growth (locus YGR078C, strain PAC10, stronger effect = lower value)?
A: The normalized growth was 0.818 (active).

Q: What about the normalized growth (locus YGR135W, strain pre9, stronger effect = lower value) of the same compound?
A: The normalized growth was 0.854 (active).

Q: And the normalized growth (locus YGR229C, strain SMI1, stronger effect = lower value)?
A: The normalized growth was 0.419 (active).

Q: And the normalized growth (locus YGR252W, strain gcn5, stronger effect = lower value)?
A: The normalized growth was 0.792.

Q: And the normalized growth (locus YHR030C, strain SLT2, stronger effect = lower value)?
A: The normalized growth was 0.87 (active).

Q: What about the normalized growth (locus YHR079C, strain IRE1 (second series), stronger effect = lower value) of the same compound?
A: The normalized growth was 0.904 (active).

Q: What about the normalized growth (locus YHR094C, strain hxt1, stronger effect = lower value) of the same compound?
A: Its normalized growth is 1.01.

Q: What about the normalized growth (locus YHR129C, strain ARP1, stronger effect = lower value) of the same compound?
A: The normalized growth was 0.73 (active).

Q: And the normalized growth (locus YHR200W, strain rpn10, stronger effect = lower value)?
A: Its normalized growth is 0.964.

Q: And the normalized growth (locus YIL066C, strain RNR3, stronger effect = lower value)?
A: Its normalized growth is 0.61 (active).

Q: And the normalized growth (locus YIL073C, strain SPO22, stronger effect = lower value)?
A: Its normalized growth is 0.499 (active).

Q: What about the normalized growth (locus YIL125W, strain kgd1, stronger effect = lower value) of the same compound?
A: The normalized growth was 1.

Q: What about the normalized growth (locus YIR030C, strain dcg1, stronger effect = lower value) of the same compound?
A: The normalized growth was 0.903 (active).

Q: And the normalized growth (locus YJL095W, strain BCK1, stronger effect = lower value)?
A: Its normalized growth is 0.113 (active).

Q: And the normalized growth (locus YJL134W, strain LCB3, stronger effect = lower value)?
A: Its normalized growth is 0.909 (active).

Q: And the normalized growth (locus YJL168C, strain set2, stronger effect = lower value)?
A: The normalized growth was 0.983.

Q: What about the normalized growth (locus YJL187C, strain SWE1 (second series), stronger effect = lower value) of the same compound?
A: The normalized growth was 0.621 (active).

Q: And the normalized growth (locus YJR043C, strain POL32, stronger effect = lower value)?
A: Its normalized growth is 0.425 (active).

Q: And the normalized growth (locus YKL009W, strain mrt4, stronger effect = lower value)?
A: Its normalized growth is 0.993.

Q: What about the normalized growth (locus YKL068W, stronger effect = lower value) of the same compound?
A: The normalized growth was 1.01.

Q: What about the normalized growth (locus YKL085W, strain MDH1 (second series), stronger effect = lower value) of the same compound?
A: Its normalized growth is 0.992.

Q: And the normalized growth (locus YKL085W, strain MDH1, stronger effect = lower value)?
A: The normalized growth was 0.992.

Q: And the normalized growth (locus YKR001C, strain vps1, stronger effect = lower value)?
A: Its normalized growth is 0.882 (active).

Q: And the normalized growth (locus YLR039C, strain RIC1, stronger effect = lower value)?
A: The normalized growth was 0.293 (active).

Q: And the normalized growth (locus YLR058C, strain SHM2, stronger effect = lower value)?
A: The normalized growth was 0.643 (active).

Q: What about the normalized growth (locus YLR102C, strain apc9, stronger effect = lower value) of the same compound?
A: Its normalized growth is 1.01.

Q: And the normalized growth (locus YLR262C, strain YPT6, stronger effect = lower value)?
A: The normalized growth was 0.616.

Q: And the normalized growth (locus YLR268W, strain sec22, stronger effect = lower value)?
A: The normalized growth was 0.853 (active).

Q: What about the normalized growth (locus YLR330W, strain CHS5, stronger effect = lower value) of the same compound?
A: Its normalized growth is 0.82 (active).

Q: And the normalized growth (locus YLR342W, strain FKS1 (second series), stronger effect = lower value)?
A: Its normalized growth is 0.645 (active).

Q: What about the normalized growth (locus YLR371W, strain rom2, stronger effect = lower value) of the same compound?
A: The normalized growth was 0.919.

Q: What about the normalized growth (locus YLR418C, strain cdc73, stronger effect = lower value) of the same compound?
A: Its normalized growth is 0.673 (active).

Q: What about the normalized growth (locus YML016C, strain PPZ1, stronger effect = lower value) of the same compound?
A: The normalized growth was 0.746 (active).

Q: What about the normalized growth (locus YML032C, strain rad52, stronger effect = lower value) of the same compound?
A: The normalized growth was 0.927.

Q: What about the normalized growth (locus YML124C, strain tub3, stronger effect = lower value) of the same compound?
A: Its normalized growth is 0.979.

Q: What about the normalized growth (locus YMR078C, strain ctf18, stronger effect = lower value) of the same compound?
A: Its normalized growth is 0.973.

Q: What about the normalized growth (locus YMR223W, strain ubp8, stronger effect = lower value) of the same compound?
A: The normalized growth was 0.91.

Q: What about the normalized growth [2] of the same compound?
A: The normalized growth was 0.455 (active).

Q: And the normalized growth (locus YMR307W, strain GAS1, stronger effect = lower value)?
A: The normalized growth was 0.691.

Q: And the normalized growth (locus YNL067W, strain RPL9B, stronger effect = lower value)?
A: Its normalized growth is 0.726 (active).

Q: What about the normalized growth (locus YNL128W, strain TEP1, stronger effect = lower value) of the same compound?
A: Its normalized growth is 0.816 (active).

Q: What about the normalized growth (locus YNL233W, strain BNI4, stronger effect = lower value) of the same compound?
A: The normalized growth was 0.849 (active).

Q: And the normalized growth (locus YNL250W, strain rad50, stronger effect = lower value)?
A: The normalized growth was 1.03.

Q: What about the normalized growth (locus YNL271C, strain bni1, stronger effect = lower value) of the same compound?
A: Its normalized growth is 0.997.

Q: What about the normalized growth (locus YNL298W, strain CLA4, stronger effect = lower value) of the same compound?
A: The normalized growth was 0.981.

Q: What about the normalized growth (locus YNL307C, strain MCK1, stronger effect = lower value) of the same compound?
A: The normalized growth was 0.899 (active).

Q: What about the normalized growth [3] of the same compound?
A: The normalized growth was 0.522 (active).

Q: What about the normalized growth (locus YNR052C, strain pop2, stronger effect = lower value) of the same compound?
A: The normalized growth was 0.927.

Q: What about the normalized growth (locus YOL012C, strain htz1) of the same compound?
A: Its normalized growth is 0.299.

Q: What about the normalized growth (locus YOL147C, strain pex11, stronger effect = lower value) of the same compound?
A: The normalized growth was 0.936.

Q: And the normalized growth (locus YOR061W, strain CKA2, stronger effect = lower value)?
A: Its normalized growth is 0.871 (active).

Q: And the normalized growth (locus YOR069W, strain VPS5, stronger effect = lower value)?
A: The normalized growth was 0.858 (active).

Q: What about the normalized growth (locus YOR136W, strain idh2, stronger effect = lower value) of the same compound?
A: The normalized growth was 1.01.

Q: What about the normalized growth (locus YOR144C, strain elg1, stronger effect = lower value) of the same compound?
A: The normalized growth was 0.95.

Q: And the normalized growth (locus YOR184W, strain ser1, stronger effect = lower value)?
A: Its normalized growth is 0.784 (active).

Q: And the normalized growth (locus YOR316C, strain cot1, stronger effect = lower value)?
A: Its normalized growth is 0.999.

Q: And the normalized growth (locus YPR119W, strain clb2, stronger effect = lower value)?
A: Its normalized growth is 1.01.

Q: What about the normalized growth (locus YPR141C, strain kar3, stronger effect = lower value) of the same compound?
A: Its normalized growth is 1.01.

Q: What about the normalized growth (locus YPR163C, strain tif3, stronger effect = lower value) of the same compound?
A: Its normalized growth is 0.982.

Q: And the normalized growth (locus YPR167C, strain met16, stronger effect = lower value)?
A: The normalized growth was 0.952.

Q: What about the normalized growth (strain wtn01, stronger effect = lower value) of the same compound?
A: The normalized growth was 0.892 (active).

Q: What does the source list for `NC(Cc1ccc(O)c(O)c1)C(=O)O` (configuration not stated)?
A: normalized growth [1]: 0.997; normalized growth [4]: 1.02; normalized growth [5]: 0.977; normalized growth [6]: 0.955; normalized growth [7]: 1.02; normalized growth [8]: 1.01; normalized growth [2]: 1.01; normalized growth [9]: 1.01; normalized growth [10]: 1.03; normalized growth [11]: 1.01; normalized growth [12]: 0.97

Q: For `CC(N)[C@H](O)c1ccc(O)c(O)c1` (some centres not stated), which normalized growth [1] is on record?
A: The normalized growth was 0.998.

Q: And the normalized growth [4]?
A: Its normalized growth is 1.05.

Q: And the normalized growth [5]?
A: The normalized growth was 0.993.

Q: What about the normalized growth [6] of the same compound?
A: The normalized growth was 0.995.

Q: What about the normalized growth [7] of the same compound?
A: Its normalized growth is 0.989.

Q: What about the normalized growth [8] of the same compound?
A: The normalized growth was 1.

Q: What about the normalized growth (locus YJR075W, strain HOC1, stronger effect = lower value) of the same compound?
A: The normalized growth was 0.983.

Q: And the normalized growth (locus YNL153C, strain GIM3, stronger effect = lower value)?
A: Its normalized growth is 0.986.

Q: What about the normalized growth [9] of the same compound?
A: The normalized growth was 1.01.

Q: And the normalized growth [10]?
A: Its normalized growth is 1.01.

Q: What about the normalized growth [11] of the same compound?
A: Its normalized growth is 0.992.

Q: What about the normalized growth [3] of the same compound?
A: The normalized growth was 1.01.

Q: And the normalized growth [12]?
A: Its normalized growth is 0.988.

Q: And the normalized growth (locus YPL055C, strain LGE1, stronger effect = lower value)?
A: Its normalized growth is 1.
